According to the supplement of paper PMC11732987, “Enantioselective OTUD7B fragment discovery through chemoproteomics screening and high-throughput optimisation” (Communications Chemistry, 2025):

Assays:
Assay in all cases: log2 ratio of Biotin-Ahx-Ub-VS probe labelling (fragment/DMSO); higher = less target engagement (more negative = stronger competition), active = hit call of the paper (q ≤ 0.05, log2 ratio ≤ -1)
Conditions in all cases: compound concentration: 200 uM; treatment time: 3 h
[1] = target: USP34 (UniProt Q70CQ2)
Summary of the method: (§1)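 Labelling with Biotin-Ahx-Ub-VS (0.5 µM final, 1 h) followed a 3 h triplicate treatment of HEK293T lysate (495 µg per sample, Tris/CHAPS/IGEPAL buffer with protease inhibitors) with fragment at 200 µM or vehicle. Labelled DUBs were NeutrAvidin-enriched, digested with LysC and trypsin, and run by diaPASEF LC-MS/MS. The values, average log2 fragment/vehicle ratios by unpaired t-test, come from global-median-normalised Spectronaut label-free quantities. Proteins with ≥2 unique peptides were used.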

[2] = target: T1, USP36 (UniProt Q9P275)
T1 sequence (whole entry): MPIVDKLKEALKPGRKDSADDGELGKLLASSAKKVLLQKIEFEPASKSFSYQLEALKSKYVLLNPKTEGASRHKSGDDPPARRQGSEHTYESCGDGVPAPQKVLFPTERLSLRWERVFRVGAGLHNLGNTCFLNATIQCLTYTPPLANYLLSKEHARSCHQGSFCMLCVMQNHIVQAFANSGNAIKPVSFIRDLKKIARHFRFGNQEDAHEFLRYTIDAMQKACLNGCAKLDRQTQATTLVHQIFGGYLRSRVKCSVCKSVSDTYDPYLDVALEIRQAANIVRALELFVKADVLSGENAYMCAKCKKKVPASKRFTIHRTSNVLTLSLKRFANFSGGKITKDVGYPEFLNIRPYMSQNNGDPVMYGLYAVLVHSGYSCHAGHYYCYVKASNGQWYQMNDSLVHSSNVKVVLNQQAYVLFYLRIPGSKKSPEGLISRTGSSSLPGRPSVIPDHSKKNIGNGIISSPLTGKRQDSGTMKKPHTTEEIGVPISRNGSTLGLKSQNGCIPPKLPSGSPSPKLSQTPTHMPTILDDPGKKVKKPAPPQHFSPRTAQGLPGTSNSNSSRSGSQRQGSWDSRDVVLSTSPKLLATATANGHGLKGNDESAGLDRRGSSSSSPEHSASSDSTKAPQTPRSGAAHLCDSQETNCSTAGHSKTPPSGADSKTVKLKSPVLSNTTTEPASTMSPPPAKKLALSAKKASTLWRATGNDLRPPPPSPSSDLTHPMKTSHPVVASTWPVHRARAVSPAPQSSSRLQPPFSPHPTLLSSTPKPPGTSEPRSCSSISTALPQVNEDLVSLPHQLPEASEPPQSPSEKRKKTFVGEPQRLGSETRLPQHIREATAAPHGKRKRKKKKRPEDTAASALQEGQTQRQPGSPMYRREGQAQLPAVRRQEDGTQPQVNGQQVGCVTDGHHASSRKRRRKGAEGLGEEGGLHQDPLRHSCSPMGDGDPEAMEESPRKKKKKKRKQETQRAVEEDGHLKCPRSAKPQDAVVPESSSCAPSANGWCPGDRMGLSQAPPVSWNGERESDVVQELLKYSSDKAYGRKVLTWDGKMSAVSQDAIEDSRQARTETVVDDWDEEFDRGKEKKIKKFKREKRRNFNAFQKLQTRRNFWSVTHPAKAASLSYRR
Summary of the method: as §1

[3] = target: T2, USP38 (UniProt Q8NB14)
T2 sequence (whole entry): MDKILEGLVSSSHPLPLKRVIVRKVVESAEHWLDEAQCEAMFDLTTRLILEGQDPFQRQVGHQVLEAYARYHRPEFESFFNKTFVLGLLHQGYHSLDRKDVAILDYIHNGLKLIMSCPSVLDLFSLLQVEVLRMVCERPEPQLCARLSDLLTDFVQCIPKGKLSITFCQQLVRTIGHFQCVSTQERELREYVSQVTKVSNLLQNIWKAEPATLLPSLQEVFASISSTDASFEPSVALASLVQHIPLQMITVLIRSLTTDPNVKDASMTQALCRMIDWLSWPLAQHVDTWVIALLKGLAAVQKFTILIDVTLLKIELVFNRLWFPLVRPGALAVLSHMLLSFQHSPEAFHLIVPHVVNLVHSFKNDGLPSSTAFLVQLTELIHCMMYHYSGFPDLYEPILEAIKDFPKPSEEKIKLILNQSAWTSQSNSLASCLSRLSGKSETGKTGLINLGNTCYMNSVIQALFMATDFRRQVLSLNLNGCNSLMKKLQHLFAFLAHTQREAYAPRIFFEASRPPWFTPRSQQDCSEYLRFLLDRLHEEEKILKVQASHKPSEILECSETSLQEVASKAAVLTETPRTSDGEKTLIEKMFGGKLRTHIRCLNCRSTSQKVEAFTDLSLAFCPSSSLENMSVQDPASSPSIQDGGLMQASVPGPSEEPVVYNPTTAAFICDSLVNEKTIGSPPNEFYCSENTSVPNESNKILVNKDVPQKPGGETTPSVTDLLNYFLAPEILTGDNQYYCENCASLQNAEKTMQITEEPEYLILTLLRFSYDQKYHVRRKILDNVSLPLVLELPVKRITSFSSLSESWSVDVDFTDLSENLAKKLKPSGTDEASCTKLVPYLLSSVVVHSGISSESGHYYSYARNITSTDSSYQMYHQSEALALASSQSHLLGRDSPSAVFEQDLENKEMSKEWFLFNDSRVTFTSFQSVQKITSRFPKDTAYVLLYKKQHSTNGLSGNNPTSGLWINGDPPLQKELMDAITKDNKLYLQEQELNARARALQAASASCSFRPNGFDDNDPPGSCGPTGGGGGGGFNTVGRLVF
Summary of the method: as §1

[4] = target: T3, USP39 (UniProt Q53GS9)
T3 sequence (whole entry): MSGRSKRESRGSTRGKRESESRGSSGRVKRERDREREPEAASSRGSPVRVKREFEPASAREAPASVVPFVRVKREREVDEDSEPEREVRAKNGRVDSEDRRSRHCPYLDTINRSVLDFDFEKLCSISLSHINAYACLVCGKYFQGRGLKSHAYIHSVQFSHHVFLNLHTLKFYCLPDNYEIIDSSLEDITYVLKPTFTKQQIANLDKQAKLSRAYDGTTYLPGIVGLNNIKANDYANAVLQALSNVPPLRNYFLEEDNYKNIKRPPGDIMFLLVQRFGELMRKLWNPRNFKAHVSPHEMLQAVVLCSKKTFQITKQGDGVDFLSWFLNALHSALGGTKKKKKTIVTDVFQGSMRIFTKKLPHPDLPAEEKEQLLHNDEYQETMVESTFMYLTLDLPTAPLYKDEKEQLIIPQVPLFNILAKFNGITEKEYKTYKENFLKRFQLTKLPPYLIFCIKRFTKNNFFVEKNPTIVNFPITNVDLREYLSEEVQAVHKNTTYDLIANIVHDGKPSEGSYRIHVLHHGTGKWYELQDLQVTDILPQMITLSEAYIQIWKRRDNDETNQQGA
Summary of the method: as §1

[5] = target: T4, USP4 (UniProt Q13107)
T4 sequence (whole entry): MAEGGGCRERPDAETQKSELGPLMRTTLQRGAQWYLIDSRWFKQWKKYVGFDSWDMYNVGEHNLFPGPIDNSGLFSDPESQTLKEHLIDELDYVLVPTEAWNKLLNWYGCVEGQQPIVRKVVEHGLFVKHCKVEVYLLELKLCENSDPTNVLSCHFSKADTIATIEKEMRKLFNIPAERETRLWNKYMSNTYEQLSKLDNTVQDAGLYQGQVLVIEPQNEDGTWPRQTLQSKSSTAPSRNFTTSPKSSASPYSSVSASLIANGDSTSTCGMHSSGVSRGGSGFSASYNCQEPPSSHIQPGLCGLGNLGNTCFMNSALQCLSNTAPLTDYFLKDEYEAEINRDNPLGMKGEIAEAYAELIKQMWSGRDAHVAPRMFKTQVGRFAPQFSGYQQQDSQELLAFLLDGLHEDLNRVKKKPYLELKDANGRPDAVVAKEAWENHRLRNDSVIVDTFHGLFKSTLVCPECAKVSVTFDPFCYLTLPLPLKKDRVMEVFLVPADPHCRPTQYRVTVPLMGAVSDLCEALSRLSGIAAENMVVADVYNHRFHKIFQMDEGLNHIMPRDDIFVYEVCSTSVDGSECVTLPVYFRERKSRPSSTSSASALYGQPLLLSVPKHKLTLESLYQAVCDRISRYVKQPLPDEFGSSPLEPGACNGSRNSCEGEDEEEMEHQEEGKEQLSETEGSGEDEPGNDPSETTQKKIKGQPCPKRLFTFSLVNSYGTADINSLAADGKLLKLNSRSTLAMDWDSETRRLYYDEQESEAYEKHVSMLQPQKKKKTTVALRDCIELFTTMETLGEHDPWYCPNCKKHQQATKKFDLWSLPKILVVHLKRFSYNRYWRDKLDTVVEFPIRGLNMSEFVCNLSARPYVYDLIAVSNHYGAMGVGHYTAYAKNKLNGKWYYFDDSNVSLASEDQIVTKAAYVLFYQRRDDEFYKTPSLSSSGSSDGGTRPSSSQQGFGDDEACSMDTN
Summary of the method: as §1

Measured: log2 ratio of Biotin-Ahx-Ub-VS probe labelling

USP34, sequence (Q70CQ2 whole entry, the tested form may be a part): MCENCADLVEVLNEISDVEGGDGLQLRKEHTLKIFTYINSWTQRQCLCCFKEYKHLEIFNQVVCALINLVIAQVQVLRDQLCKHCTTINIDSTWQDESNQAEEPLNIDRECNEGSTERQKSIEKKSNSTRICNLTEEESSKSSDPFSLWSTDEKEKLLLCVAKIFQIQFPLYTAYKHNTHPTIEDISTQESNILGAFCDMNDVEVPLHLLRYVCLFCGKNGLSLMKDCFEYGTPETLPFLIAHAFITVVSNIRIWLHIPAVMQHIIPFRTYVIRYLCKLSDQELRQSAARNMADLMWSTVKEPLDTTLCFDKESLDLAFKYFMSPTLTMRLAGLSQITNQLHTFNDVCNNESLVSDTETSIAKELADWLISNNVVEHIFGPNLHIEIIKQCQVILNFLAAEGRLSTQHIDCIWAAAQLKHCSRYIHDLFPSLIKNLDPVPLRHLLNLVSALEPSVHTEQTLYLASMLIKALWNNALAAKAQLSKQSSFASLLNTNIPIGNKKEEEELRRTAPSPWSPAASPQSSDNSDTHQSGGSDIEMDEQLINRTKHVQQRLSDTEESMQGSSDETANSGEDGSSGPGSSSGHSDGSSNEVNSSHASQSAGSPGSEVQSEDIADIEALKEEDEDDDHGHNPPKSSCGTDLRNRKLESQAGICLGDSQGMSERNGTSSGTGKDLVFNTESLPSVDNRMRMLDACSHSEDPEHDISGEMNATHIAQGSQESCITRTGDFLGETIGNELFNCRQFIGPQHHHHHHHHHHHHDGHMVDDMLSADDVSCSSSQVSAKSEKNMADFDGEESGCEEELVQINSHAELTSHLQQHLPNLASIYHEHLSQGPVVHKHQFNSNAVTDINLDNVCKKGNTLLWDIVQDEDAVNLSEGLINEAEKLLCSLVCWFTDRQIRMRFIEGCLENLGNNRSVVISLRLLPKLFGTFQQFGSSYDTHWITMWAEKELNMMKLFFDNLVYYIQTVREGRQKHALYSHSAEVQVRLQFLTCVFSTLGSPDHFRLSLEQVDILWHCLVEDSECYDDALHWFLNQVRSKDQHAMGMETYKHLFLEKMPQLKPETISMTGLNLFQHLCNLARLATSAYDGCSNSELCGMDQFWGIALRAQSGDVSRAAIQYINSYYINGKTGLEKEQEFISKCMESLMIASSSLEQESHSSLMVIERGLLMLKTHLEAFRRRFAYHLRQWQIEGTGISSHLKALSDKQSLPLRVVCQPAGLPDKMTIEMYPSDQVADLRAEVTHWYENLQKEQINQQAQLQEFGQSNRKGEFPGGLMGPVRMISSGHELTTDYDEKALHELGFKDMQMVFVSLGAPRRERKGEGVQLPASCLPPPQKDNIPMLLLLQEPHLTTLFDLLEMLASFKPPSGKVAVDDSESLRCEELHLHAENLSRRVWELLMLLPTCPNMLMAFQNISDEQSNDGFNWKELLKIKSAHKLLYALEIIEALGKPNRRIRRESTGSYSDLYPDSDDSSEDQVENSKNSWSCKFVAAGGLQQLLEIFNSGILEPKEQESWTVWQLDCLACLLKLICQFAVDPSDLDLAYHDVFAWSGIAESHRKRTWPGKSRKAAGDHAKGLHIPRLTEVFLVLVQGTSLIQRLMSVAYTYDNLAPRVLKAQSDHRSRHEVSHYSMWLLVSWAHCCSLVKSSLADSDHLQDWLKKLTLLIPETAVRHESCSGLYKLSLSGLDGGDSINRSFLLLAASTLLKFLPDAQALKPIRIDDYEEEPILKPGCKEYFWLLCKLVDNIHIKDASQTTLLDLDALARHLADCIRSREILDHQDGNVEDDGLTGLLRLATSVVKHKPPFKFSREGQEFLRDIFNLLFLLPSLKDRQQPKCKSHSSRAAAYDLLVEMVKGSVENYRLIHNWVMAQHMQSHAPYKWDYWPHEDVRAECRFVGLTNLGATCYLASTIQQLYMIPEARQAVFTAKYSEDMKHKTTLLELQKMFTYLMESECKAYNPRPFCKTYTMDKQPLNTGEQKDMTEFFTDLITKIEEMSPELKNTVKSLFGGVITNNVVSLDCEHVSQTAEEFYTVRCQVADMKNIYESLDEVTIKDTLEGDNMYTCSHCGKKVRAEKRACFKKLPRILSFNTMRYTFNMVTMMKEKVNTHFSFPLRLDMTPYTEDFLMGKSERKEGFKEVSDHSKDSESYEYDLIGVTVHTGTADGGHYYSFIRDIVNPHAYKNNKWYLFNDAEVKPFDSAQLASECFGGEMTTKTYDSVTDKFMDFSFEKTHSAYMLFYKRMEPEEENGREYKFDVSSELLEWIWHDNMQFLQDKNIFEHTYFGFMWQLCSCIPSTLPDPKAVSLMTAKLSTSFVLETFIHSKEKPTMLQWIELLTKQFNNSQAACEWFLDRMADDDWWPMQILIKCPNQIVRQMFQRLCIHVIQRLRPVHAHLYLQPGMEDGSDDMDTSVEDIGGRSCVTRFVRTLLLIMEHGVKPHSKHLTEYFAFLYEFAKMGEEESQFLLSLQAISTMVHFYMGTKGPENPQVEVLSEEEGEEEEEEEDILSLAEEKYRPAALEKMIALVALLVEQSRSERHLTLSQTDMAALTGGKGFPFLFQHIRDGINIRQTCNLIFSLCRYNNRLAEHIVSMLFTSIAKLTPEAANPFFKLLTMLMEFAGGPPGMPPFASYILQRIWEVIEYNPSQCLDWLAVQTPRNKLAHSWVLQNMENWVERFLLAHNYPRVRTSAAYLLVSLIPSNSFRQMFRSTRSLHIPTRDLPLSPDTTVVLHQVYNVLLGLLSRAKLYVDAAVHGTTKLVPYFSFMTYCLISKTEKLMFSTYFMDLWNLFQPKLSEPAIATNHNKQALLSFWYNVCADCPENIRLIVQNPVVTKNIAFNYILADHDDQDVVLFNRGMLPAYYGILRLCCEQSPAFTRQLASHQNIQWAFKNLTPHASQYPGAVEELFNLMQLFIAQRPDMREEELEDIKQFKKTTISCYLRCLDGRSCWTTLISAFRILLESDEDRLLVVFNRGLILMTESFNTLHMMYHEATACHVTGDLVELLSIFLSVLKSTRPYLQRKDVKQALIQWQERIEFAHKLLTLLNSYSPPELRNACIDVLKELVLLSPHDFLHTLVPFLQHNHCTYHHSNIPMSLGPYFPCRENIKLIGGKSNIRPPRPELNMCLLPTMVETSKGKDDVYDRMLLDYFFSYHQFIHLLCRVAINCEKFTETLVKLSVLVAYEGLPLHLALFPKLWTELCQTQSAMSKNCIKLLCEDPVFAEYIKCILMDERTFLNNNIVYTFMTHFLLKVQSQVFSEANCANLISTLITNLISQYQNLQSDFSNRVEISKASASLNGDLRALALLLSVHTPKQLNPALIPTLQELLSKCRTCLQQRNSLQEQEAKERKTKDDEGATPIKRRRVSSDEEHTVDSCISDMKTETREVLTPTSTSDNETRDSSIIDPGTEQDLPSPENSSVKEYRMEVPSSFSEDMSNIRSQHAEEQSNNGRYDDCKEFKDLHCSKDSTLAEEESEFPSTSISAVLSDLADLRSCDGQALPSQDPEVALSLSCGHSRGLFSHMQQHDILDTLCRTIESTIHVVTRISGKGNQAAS

O=C(CCl)Nc1cccc(C(=O)N2CCSCC2)c1
inactive: [1] -0.185 | [2] 0.0297 | [3] -0.0941 | [4] 0.29 | [5] -0.272
